Source: ChEMBL document CHEMBL1961873, “Compounds: GSK PKIS; Assays: Nanosyn kinase panel” (2012)

What follows are molecules tested against Tyrosine-protein kinase Lyn (Homo sapiens) (UniProt P07948). Conditions: at 0.1 µM.
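Further: mean inhibition of the LYN A splice variant of the kinase.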

Sequence of Tyrosine-protein kinase Lyn (Homo sapiens) (P07948 2-512 limits assumed): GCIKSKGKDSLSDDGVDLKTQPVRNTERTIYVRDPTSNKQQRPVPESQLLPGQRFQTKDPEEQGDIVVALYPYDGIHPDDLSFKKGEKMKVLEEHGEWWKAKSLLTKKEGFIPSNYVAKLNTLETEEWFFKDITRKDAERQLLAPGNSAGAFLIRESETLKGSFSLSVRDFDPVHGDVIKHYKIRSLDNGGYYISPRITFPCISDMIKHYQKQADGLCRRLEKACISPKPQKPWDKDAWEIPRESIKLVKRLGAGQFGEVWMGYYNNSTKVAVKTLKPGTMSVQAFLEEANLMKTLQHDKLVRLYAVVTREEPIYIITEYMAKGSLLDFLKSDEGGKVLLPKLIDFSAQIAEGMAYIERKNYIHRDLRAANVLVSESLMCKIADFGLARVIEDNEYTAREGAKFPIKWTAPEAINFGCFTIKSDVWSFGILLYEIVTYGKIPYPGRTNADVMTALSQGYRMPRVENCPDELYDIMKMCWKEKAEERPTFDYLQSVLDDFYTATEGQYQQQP

Row | SMILES | inhibition [%]
1 | FC(F)(F)c1cccc(-c2nn3ncccc3c2-c2ccnc(Nc3ccc4c(c3)OCCO4)n2)c1 | 7.06
2 | O=C(Nc1n[nH]c2cc(-c3ccc(F)cc3)ccc12)C1CC1 | 6.61
3 | CN1CCC(n2cnc(-c3ccc(F)cc3)c2-c2ccnc(N)n2)CC1 | 1.99
4 | COc1ccc(-c2cc(-c3c[nH]nc3-c3ccccn3)ccn2)cc1 | 6.64
5 | COc1ccc(CNC(=O)c2ccc(-c3cc(-c4nnc(C)o4)ccc3C)cc2)cc1 | 4.62
6 | CCN(CC)S(=O)(=O)c1ccc(OC)c(Nc2ncc(-c3ccccc3)o2)c1 | 4.63
7 | CCOc1ccc2c(-c3ccnc(Nc4cccc(C(F)(F)F)c4)n3)cnn2n1 | 4.33
8 | COc1cccc(-c2c[nH]c3c(N/N=C/c4ccncc4)ncnc23)c1 | 40.1
9 | COc1cccc(-n2ncc3c(N/N=C/c4ccc(F)cc4)ncnc32)c1 | 19.6
10 | NS(=O)(=O)c1ccc(N/N=C2\C(=O)Nc3ccc4ncccc4c32)cc1 | 8.74
11 | Nc1nc(-c2ccc(F)cc2)c(-c2ccc3ncccc3n2)s1 | 9.43
12 | CNC(=O)c1cncc(/C=C/c2ccccc2Cl)c1 | 1.6
13 | COc1cc2c(cc1Nc1nc(Nc3ccsc3C(N)=O)c3cc[nH]c3n1)N(C(=O)CN(C)C)CCC2(C)C | 4.53
14 | Fc1cccc(COc2ccc(Nc3ncnc4sc(-c5ccco5)cc34)cc2Cl)c1 | 3.59
15 | COc1ccc2[nH]c3c4[nH]c5ccc(OC)cc5c4c4c(c3c2c1)C(=O)NC4=O | 10.8
16 | CNC(=O)c1cc(-c2ccc(F)cc2)cc(-c2ccc(S(=O)(=O)N3CCCC3)cc2)c1N | 2.72
